MsrA inhibitor – inhibitors of bovine MsrA. inhibition, % at 15.5 µM. purified bovine MsrA, absorbance read-out. 360,000 tested, 0.75% active
SMARCA2 act – SMARCA2 function activation, primary screen; MG213 cells, MMTV-luciferase reporter, dexamethasone, overnight; activation, % at 9.1 µM; 370,000 tested, 1% active; AID 652017; in the data active = activation above about 7.8%
ABCB6 inh MLPCN – human ABCB6 transporter inhibition; K562-ABCB6 porphyrin accumulation, flow cytometry, 1 h; active compounds read low; Q9NP58; 360,000 tested, 0.19% active; AID 602162; fluorescence ratio to DMSO, % at 10 µM;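 active = fluorescence ratio to DMSO below 75%, the collection mean minus 3 SD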;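 note: signal is porphyrin accumulated inside mitochondria; lower ratio means ABCB6 inhibition with less porphyrin fluorescence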
Target sequence (Q9NP58 whole entry, looked up): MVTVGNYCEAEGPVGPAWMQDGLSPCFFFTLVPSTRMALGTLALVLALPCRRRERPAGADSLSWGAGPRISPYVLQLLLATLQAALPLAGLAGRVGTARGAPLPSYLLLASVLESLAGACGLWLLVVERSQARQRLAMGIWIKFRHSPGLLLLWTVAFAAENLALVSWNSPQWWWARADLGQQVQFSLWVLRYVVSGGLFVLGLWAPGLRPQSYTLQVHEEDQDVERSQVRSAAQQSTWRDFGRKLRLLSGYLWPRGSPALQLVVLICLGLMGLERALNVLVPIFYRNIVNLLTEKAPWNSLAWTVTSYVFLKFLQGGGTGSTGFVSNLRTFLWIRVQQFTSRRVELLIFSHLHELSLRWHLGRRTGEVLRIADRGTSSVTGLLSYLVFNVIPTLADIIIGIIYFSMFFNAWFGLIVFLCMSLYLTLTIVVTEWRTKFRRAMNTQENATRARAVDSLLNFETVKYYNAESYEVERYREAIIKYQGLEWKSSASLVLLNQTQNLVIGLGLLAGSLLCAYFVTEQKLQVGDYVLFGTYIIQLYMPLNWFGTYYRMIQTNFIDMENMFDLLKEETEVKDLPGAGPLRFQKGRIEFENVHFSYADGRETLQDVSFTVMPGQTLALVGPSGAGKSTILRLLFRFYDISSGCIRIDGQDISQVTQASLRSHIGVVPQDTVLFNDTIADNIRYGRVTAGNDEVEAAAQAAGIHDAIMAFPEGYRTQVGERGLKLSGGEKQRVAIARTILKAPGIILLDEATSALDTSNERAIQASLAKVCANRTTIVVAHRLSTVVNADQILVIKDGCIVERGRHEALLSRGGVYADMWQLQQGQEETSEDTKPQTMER
bovine MsrA act – bovine methionine sulfoxide reductase A activation; purified bovine MsrA, absorbance read-out; activation, % at 10.6 µM; 360,000 tested, 0.3% active; in the data active = activation above about 7.5%
MsrA act confirm – confirmation of bovine methionine sulfoxide reductase A activators. purified bovine MsrA, absorbance read-out. AID 602270. activation, % at 10.6 µM. shares compounds with bovine MsrA act. 1,000 tested, 12% active; in the data active = activation above about 4%;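 note: enzyme coupled to thioredoxin and thioredoxin reductase with NADPH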
MsrA conf – confirmation of bovine MsrA inhibitors | shares compounds with MsrA inhibitor | purified bovine MsrA, absorbance read-out | inhibition, % at 15.5 µM | 2,300 tested, 41% active | AID 651822;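 note: coupled to thioredoxin reductase with NADPH and selenocystamine and DMSO as substrate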
SMARCA2 conf – SMARCA2 activation, confirmation screen | shares compounds with SMARCA2 act | activation, % at 9.1 µM | AID 652260 | 3,500 tested, 30% active | MG213 cells, MMTV-luciferase with dexamethasone, luminescence, overnight; MG213 cells expressing E1A, Rb sequestered; DMSO wells 0%, reference activator 100%;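 active = activation above its plate's cutoff, the mean activation of tested wells plus 3 SD, cut at about 7.9% in these data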
GAL4-VP16 Luc – GAL4-VP16 reporter activation counter-screen. shares compounds with SMARCA2 act. activation, % at 9.1 µM. 3,500 tested, 41% active. HEK293 GAL4-VP16 pG5luc reporter, luciferase luminescence; scaled: DMSO wells 0%, SAHA wells 100%. AID 686939;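 active = activation above the solvent-only control well mean plus 3 SD, averaged across control plates, cut at about 5.2% in these data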
Numbers stand for hits; – = inactive; · = no result given; ! = a repeat was not active. An excerpt weighted towards active compounds, which were near 2.1% of everything screened. Cut-off read from the data, not from the text of the source, unless noted: active = inhibition above about 4.5%; inactive = the rest.

SMILES	MsrA inhibitor	SMARCA2 act	ABCB6 inh MLPCN	bovine MsrA act	MsrA conf	others
CCCCN1C(=O)/C(=C/c2ccc(N(C)C)cc2)C(=O)N(Cc2ccco2)C1=O	5.3	–	–	–	5.5
COc1ccc2c(C)c(CC(=O)N3C[C@H]4C[C@@H](C3)c3cccc(=O)n3C4)c(=O)oc2c1C	4.9	–	–	–	–
COC(=O)C1=C(c2ccc(F)cc2OCc2ccccc2)C[C@@H]2CC[C@H]1N2C(=O)NCC1CC1	–	–	–	8.4	·	MsrA act confirm=–
O=C1NC(=O)N(Cc2cccs2)C(=O)/C1=C/c1ccc(N2CCOCC2)cc1	4.7	–	–	–	–
CCOC(=O)CC(SP1(=S)OCC2(CC=CCC2)CO1)C(=O)OCC (configuration not stated)	–	–	–	–	·
CC1C(c2cccs2)=[N+]([O-])C(C)(C(=O)c2ccc(F)cc2)N1O (configuration not stated)	–	–	–	–	·
Cc1ncc(CNC(=O)N(CCCl)N=O)c(N)n1	–	–	–	–	·
CN1C(=O)NC(=O)C(C)(C2=CCCCC2)C1=O (configuration not stated)	–	–	–	–	·
COc1ccccc1-n1c(O)c(C=Nc2c(C)n(C)n(-c3ccccc3)c2=O)c(=O)[nH]c1=O	5.4	–	–	–	4.8
CCOP(=O)(Nc1ccc2c(c1)C(=NNC(N)=S)c1ccccc1-2)OCC	15	–	–	–	11
COc1cc2c(cc1O)C[C@H]1c3c(cc(O)c(OC)c3-2)CCN1C	21	–	–	–	9.2
O=C1Nc2ccccc2/C1=C/c1cnc[nH]1	6.4	–	–	–	–
O=S1(=O)N(CCN2CC=C(c3c[nH]c4cc(F)ccc34)CC2)c2cccc3c2N1CCC3	–	–	–	7.8	·	MsrA act confirm=–
C[C@@H]1CNCCN1c1ccc(N2CC[C@H](O)C2)c(C#N)c1	–	–	·	·	·
COc1ccc(C(O)C(C)NC(C)C(O)c2ccc(OC)cc2)cc1 (configuration not stated)	–	–	–	–	·
O=c1[nH]c(=S)n(-c2ccccc2)c(O)c1C=NCCN1CCNCC1	5.4	–	–	–	–
CCCC(=O)c1c(O)[nH]c(=O)[nH]c1=O	–	–	–	–	·
CNC(=S)N1CCn2cccc2C1c1cccnc1 (configuration not stated)	–	–	–	20	·	MsrA act confirm=–
O=P(C(Cl)Cl)(N1CCOCC1)N1CCOCC1	–	–	–	–	·
COc1ccc(/C=N/N=C(/N)N[N+](=O)[O-])c(OC)c1	7.9	–	–	–	5.6
O=c1[nH]c(=S)n(-c2cccc(Cl)c2)c(O)c1C=NCCN1CCNCC1	–	–	–	–	·
CC1=Nc2cc(C(=O)N3CCC4(CC3)OCCO4)ccc2Sc2ccc(Cl)cc21	–	–	–	–	·
COc1ccc(-c2cc(=NCCCCCC(=O)O)c3cc(C)ccc3o2)cc1	6.3	–	–	–	7.0!
Nc1ccc2ccc3cccc[n+]3c2c1	–	–	–	–	·
COc1cc(C(=O)NN=Cc2ccc(N(CCCl)CCCl)cc2)cc(OC)c1OC	5.2	–	–	–	–
SMILES	MsrA inhibitor	SMARCA2 act	ABCB6 inh MLPCN	bovine MsrA act	MsrA conf	others
O=C(CCc1ccccc1)N1Cc2cc(N3CCOCC3)ccc2-n2nncc2C1	–	–	–	–	·
COC(=O)C1=C(c2cccc(OC)c2OC)C[C@@H]2CC[C@H]1N2C(=O)NCCS(C)=O (some centres not stated)	–	–	–	–	·
Cc1ccc(OC(=O)N(C)C[C@@H]2OCc3ccccc3-c3c(n(C)c4ccccc34)C(=O)N([C@H](C)CO)C[C@H]2C)cc1	–	–	·	·	·
COc1cc(C(C)=O)ccc1OC(=O)N(C)c1ccccc1	–	–	–	–	·
COc1ccc(N=Nc2c(O)[nH]c(=S)[nH]c2=O)cc1	–	–	–	–	·
Cn1ncnc2c(=O)n(C)c(=O)nc1-2	·	·	–	14	·	MsrA act confirm=12
CSc1nc(N)c(N=Nc2ccc([As](=O)(O)O)cc2)c(=O)[nH]1	82	–	–	–	86
O=c1[nH]cnc2nc(-c3ccc(N(CCCl)CCCl)cc3)[nH]c12	5.1	–	–	–	–
CC(=O)NC(Cc1ccc(N(CCCl)CCCl)cc1)C(=O)O (configuration not stated)	–	–	–	–	·
CC(=O)Nc1ccc(N=Cc2c(O)n(Cc3ccco3)c(=O)[nH]c2=O)cc1	5.2	–	–	–	6.0
COc1ccccc1C(=O)Nc1ccc2c(c1)CC1(C(=O)N(C)C(=O)N(C)C1=O)C1CCCN21 (configuration not stated)	–	–	–	–	·
O=P(C(c1ccc2c(c1)OCO2)N1CCOCC1)(N1CCOCC1)N1CCOCC1 (configuration not stated)	–	–	–	13	·	MsrA act confirm=–
CCc1ccc(-n2c(O)c(/C=N/NC(=O)c3ccncc3)c(=O)[nH]c2=O)cc1	4.7	–	–	–	4.6
CC1=CC(=C2C(=O)NC(=O)NC2=O)C=C(C(F)(F)F)N1C(C)C	4.9	–	–	–	–
Cc1cc(N2CCNC[C@@H]2C)ccc1N1CCN[C@@H](C)C1	–	–	·	·	·
CN1C(=O)N(C)C(=O)C2(Sc3ccccc3C2=O)C1=O	59	–	–	–	–
COc1ccc(OC)c(/C=N/OC(=O)Nc2ccc(Cl)cc2)c1	–	–	–	–	·
Cc1c(C(=O)C(=O)N2CCC3(CC2)OCCO3)c2ccccc2n1C	–	–	–	–	·
C[C@H]1CN([C@@H](C)CO)C(=O)CCCn2cc(nn2)CO[C@@H]1CN(C)C(=O)Oc1cccc2ccccc12	–	–	·	·	·
COc1cc(/C=C2\C(=O)NC(=O)N(CCc3ccc(F)cc3)C2=O)ccc1O	7.6	–	–	–	–
Cc1ccc(N=C(/N=C(\N)N[N+](=O)[O-])Nc2ccc(C)cc2)cc1	–	–	–	–	·
CCCCC(=O)N/N=C/c1c(O)n(Cc2ccco2)c(=O)[nH]c1=O	–	–	–	–	·
COc1ccc(OC)c(-n2c(O)c(C=Nc3c(C)n(C)n(-c4ccccc4)c3=O)c(=O)[nH]c2=O)c1	–	–	–	–	·
CCN(CC)c1ccc(/C=C2\C(=O)NC(=O)N(Cc3ccco3)C2=O)cc1	–	–	–	–	·
OCC[n+]1c2ccccc2nc2ccc(N3CCOCC3)cc21	5.8	–	–	21	·	MsrA act confirm=10
O=c1[nH]sc2cc(F)ccc12	–	13	–	12	·	MsrA act confirm=10;SMARCA2 conf=11;GAL4-VP16 Luc=–
C[n+]1c(-c2ccccc2)c2cc(N)ccc2c2ccc(N)cc21	44	–	–	–	34
CC1=CC(=C2C(=O)NC(=O)NC2=O)C=C(C(F)(F)F)N1Cc1ccccc1	–	–	–	–	·

Source: PubChem BioAssay (several laboratories)
